Laboratory results: PubChem BioAssay
“And” between values parts separate entries of the source, which are not always exact repeats. Identical values can stand only once. The source made the active and inactive calls.

Experiments:
[1] = system: Plasmodium falciparum Sir2 (PF13_0152, Sir2A); test: pfSir2 binders on small-molecule microarrays, primary screen, biochemical, small-molecule microarray, 635 nm fluorescence (AID 1098); conditions: small-molecule microarray binding, fluorescence 635 nm; higher = more signal;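 note: score merges spot fluorescence intensity with its signal-to-noise ratio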
[2] = small-molecule microarray binders of probe aDKK1, primary screen, biochemical, biotinylated probe, 635/667 nm fluorescence (AID 1099); conditions: higher = more signal;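 note: score merges 667nm spot fluorescence with signal to noise across triplicate slides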
[3] = small-molecule microarray binders of probe aCHRDL2, primary screen, biochemical, biotinylated probe, 635/667 nm fluorescence (AID 1100); conditions: higher = more signal
[4] = splicing luciferase reporter signal modulators, primary screen, spliceosome inhibition project, cell-based, HEK293, splice +/- reporter (AID 1101); conditions: luminescence, 24 h, higher = more signal, called active from +8 up or from −8 down;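 note: HEK293 cells carrying a splicing-competent luciferase reporter gene; test concentration not given here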
[5] = target: Fibroblast growth factor 10 (Homo sapiens) (UniProt O15520); test: FGF10 binders on small-molecule microarrays, primary screen, biochemical, small-molecule microarray, 635 nm fluorescence (AID 1102); conditions: FGF10 binding, fluorescence 635 nm, higher = more signal
[6] = system: glycogen synthase kinase-3 (GSK3A per assay name; protocol says GSK3B); test: GSK3 binders on small-molecule microarrays, primary screen, biochemical, small-molecule microarray, 635 nm fluorescence, GSK3A (AID 1103); conditions: small-molecule microarray binding, fluorescence 635 nm; higher = more signal; note: the record names both GSK3A and GSK3B
[7] = target: Epidermal growth factor receptor (Homo sapiens) (UniProt P00533); test: EGFR binders on small-molecule microarrays, primary screen, biochemical, small-molecule microarray, 635 nm fluorescence (AID 1104); conditions: EGFR binding, higher = more signal;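 note: score merges 667 nm emission intensity with spot signal to noise over triplicate slides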
[8] = target: Follistatin-related protein 3 (Homo sapiens) (UniProt O95633); test: FSTL3 binders on small-molecule microarrays, primary screen, biochemical, small-molecule microarray, 635 nm fluorescence (AID 1105); conditions: FSTL3 binding, higher = more signal;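 note: score merges emission near 667 nm and signal to noise per printed spot across three slides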
[9] = target: Dickkopf-related protein 1 (Homo sapiens) (UniProt O94907); test: DKK1 binders on small-molecule microarrays, primary screen, biochemical, small-molecule microarray, 635 nm fluorescence scan (AID 1106); conditions: DKK1 binding, higher = more signal;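 note: score merges emission near 667 nm with signal to noise over three replicate slides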
[10] = system: Inhibin beta A chain (activin A); test: INHBA (activin A) binders on microarrays, primary screen, biochemical, small-molecule microarray, 635 nm fluorescence scan (AID 1107); conditions: small-molecule microarray binding, higher = more signal;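 note: mouse activin A protein probed at 4.33 µg/mL on printed slides; score merges bound-protein fluorescence near 667 nm with spot signal-to-noise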
[11] = system: Human papillomavirus type 1a protein E7 (residues 44-93); test: HPV1a E7 fragment binders on microarrays, primary screen, biochemical, small-molecule microarray, residues 44-93, 635 nm fluorescence (AID 1108); conditions: small-molecule microarray binding, fluorescence 635 nm; higher = more signal;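 note: E7 fragment applied at 1 µg/mL in TBST for 1 h at 4 C; score combines spot fluorescence with its signal to noise ratio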
[12] = modulators of HCV replicon luciferase signal, primary screen, HCV replication inhibitor project, Huh7 cells, luciferase reporter (AID 1109); conditions: 48 h, higher = more signal;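 note: huh7 hepatoma cells harbouring a luciferase neomycin HCV replicon reporter; luciferase luminescence as measure of HCV replicon replication; test concentration not given here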
[13] = target: Left-right determination factor 2 (Homo sapiens) (UniProt O00292); test: LEFTY2 binders on small-molecule microarrays, primary screen, biochemical, small-molecule microarray, 635 nm fluorescence scan (AID 1110); conditions: LEFTY2 binding, higher = more signal
[14] = target: Calmodulin-1 (Homo sapiens) (UniProt P0DP23); test: CALM1 binders on microarrays, EGTA buffer, profiling panel, biochemical, small-molecule microarray, Cy5-labelled CALM1 (AID 1111); conditions: Cy5-CALM1 binding fluorescence, higher = more signal;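 note: labelled calmodulin applied in Tris saline Tween buffer holding calcium plus EGTA and DTT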
[15] = target: Calmodulin-1 (Homo sapiens) (UniProt P0DP23); test: calcium-bound CALM1 binders on microarrays, profiling panel, artefact control for SMM control-protein annotation, biochemical, small-molecule microarray, Cy5-labelled CALM1, plus calcium (AID 1112); conditions: Cy5-CALM1 binding fluorescence, higher = more signal;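 note: score merges spot fluorescence with signal to noise from triplicate slides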
[16] = small-molecule microarray binders of probe aWnt5a, primary screen, biochemical, biotinylated probe, 635/667 nm fluorescence (AID 1113); conditions: higher = more signal;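 note: score merges 667 nm fluorescence intensity with signal-to-noise per printed feature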
[17] = small-molecule microarray binders of probe aShh, primary screen, biochemical, biotinylated probe, 635/667 nm fluorescence (AID 1114); conditions: higher = more signal;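 note: probe is biotin-labelled aShh protein from a stem cell growth factor screen; measures binding of labelled protein to compounds printed on the slide; score merges feature fluorescence at 667 nm with signal-to-noise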
[18] = small-molecule microarray binders of probe aNog, primary screen, biochemical, biotinylated probe, 635/667 nm fluorescence (AID 1115); conditions: higher = more signal;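 note: probe is biotinylated aNog protein used at 0.15 µg/mL for 1 h at 4 C; z-score combines 667 nm fluorescence of each spot with its signal to noise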
[19] = target: Torsin-1A-interacting protein 1 (Homo sapiens) (UniProt Q5JTV8); test: LAP1 binders from COS7 cell lysate, primary screen, small-molecule microarray, 635/667 nm fluorescence (AID 1116); conditions: COS7-hLAP1 lysate binding, 635 nm fluorescence, higher = more signal
[20] = target: Alpha-bungarotoxin (Bungarus multicinctus) (UniProt P60615); test: alpha-bungarotoxin binders on microarray, profiling panel, artefact control for SMM control protein annotation, biochemical, small-molecule microarray, Alexa647 label, 635/667 nm fluorescence (AID 1117); conditions: alpha-BTX-A647 binding fluorescence, higher = more signal
Sequence of Alpha-bungarotoxin (Bungarus multicinctus) (P60615 whole entry, looked up): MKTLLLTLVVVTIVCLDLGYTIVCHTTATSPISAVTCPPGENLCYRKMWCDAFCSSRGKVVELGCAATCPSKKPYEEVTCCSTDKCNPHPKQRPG

Sequence of Fibroblast growth factor 10 (Homo sapiens) (O15520 whole entry, looked up): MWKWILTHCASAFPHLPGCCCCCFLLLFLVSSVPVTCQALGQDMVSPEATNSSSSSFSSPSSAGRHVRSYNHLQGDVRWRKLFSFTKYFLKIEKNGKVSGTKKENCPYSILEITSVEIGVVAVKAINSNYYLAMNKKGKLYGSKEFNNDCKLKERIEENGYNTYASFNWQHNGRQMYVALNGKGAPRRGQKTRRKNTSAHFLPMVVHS
Sequence of Left-right determination factor 2 (Homo sapiens) (O00292 whole entry, looked up): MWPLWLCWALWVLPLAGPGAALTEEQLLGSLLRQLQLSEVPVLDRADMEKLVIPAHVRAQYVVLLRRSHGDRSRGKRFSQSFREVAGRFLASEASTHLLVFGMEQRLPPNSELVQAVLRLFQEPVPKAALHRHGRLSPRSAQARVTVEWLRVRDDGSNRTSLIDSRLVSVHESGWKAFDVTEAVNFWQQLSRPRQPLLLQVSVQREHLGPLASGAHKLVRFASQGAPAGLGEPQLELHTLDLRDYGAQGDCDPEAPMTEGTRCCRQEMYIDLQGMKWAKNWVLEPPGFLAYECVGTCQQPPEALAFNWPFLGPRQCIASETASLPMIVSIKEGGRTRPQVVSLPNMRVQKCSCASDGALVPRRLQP
Sequence of Follistatin-related protein 3 (Homo sapiens) (O95633 whole entry, looked up): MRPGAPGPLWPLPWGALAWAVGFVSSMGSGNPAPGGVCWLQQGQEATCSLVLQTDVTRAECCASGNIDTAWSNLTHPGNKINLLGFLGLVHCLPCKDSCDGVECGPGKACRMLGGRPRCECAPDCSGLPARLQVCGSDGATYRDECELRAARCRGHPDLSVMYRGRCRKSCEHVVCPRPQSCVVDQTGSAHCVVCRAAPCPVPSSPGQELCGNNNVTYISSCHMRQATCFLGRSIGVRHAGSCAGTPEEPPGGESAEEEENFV
Sequence of Torsin-1A-interacting protein 1 (Homo sapiens) (Q5JTV8 whole entry, looked up): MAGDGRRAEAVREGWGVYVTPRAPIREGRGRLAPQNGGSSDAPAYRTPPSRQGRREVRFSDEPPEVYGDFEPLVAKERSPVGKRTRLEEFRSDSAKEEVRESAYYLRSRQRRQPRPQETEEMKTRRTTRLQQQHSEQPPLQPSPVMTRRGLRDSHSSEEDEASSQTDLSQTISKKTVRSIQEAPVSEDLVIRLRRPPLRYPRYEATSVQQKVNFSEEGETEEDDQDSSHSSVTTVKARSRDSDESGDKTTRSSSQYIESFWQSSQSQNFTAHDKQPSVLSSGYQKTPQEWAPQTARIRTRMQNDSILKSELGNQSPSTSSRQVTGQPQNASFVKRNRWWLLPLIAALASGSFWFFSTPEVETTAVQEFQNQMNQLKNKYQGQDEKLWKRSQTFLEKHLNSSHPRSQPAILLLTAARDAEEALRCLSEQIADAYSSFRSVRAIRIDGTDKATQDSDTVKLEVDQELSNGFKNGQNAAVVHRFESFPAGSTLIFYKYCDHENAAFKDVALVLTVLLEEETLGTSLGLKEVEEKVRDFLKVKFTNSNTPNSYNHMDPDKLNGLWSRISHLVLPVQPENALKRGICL
Sequence of Epidermal growth factor receptor (Homo sapiens) (P00533 whole entry, looked up): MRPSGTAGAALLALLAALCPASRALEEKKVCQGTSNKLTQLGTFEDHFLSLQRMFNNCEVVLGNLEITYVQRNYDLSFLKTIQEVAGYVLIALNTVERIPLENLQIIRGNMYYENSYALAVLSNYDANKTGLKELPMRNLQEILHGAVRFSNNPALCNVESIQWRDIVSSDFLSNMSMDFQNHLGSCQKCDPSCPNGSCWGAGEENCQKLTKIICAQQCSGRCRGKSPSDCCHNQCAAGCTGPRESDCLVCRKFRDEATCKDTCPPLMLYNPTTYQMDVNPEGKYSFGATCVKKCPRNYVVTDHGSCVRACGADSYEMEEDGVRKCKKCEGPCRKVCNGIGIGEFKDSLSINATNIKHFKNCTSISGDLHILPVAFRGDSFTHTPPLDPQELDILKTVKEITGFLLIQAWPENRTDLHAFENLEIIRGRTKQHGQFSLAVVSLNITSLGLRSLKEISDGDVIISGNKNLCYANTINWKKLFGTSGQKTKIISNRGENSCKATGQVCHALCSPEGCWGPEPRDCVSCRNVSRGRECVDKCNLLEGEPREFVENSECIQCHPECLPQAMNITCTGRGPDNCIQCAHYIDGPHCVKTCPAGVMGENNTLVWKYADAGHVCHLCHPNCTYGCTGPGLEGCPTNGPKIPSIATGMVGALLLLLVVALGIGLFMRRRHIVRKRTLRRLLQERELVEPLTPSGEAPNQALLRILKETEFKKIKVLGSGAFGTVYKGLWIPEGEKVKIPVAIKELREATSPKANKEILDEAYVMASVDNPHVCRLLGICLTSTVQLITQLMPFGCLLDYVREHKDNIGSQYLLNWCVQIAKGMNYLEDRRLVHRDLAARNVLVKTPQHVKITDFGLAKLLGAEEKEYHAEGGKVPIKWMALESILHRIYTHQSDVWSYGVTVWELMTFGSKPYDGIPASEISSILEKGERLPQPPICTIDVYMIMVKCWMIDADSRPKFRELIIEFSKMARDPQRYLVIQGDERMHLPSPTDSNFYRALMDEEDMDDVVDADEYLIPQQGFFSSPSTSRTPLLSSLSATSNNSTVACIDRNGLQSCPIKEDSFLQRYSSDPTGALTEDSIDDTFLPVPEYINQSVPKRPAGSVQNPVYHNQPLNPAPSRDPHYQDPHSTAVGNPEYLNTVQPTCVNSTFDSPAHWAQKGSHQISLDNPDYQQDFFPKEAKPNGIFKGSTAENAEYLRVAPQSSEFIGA
Sequence of Dickkopf-related protein 1 (Homo sapiens) (O94907 whole entry, looked up): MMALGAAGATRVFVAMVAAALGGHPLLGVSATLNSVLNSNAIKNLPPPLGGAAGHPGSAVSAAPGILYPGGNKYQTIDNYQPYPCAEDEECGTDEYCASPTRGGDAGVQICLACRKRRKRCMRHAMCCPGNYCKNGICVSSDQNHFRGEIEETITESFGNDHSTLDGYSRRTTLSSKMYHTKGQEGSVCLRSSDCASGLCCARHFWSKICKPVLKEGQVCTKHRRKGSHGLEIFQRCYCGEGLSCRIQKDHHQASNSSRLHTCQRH

`CC(C)C(=O)N[C@@H]1CCCN1C(=O)C=Cc1ccccc1` gave a composite z-score [1] of 0.98, a composite z-score [2] of -0.311 and a composite z-score [3] of -0.469. The z-score [4] was 0.655 (inactive), the composite z-score [5] was 0.419 and the composite z-score [6] was 0.883. For the same compound, the composite z-score [7] was 0.432, the composite z-score [8] was 0.709 and the composite z-score [9] was 0.47. It also gave a composite z-score [10] of -0.172, a composite z-score [11] of 0.734 and a z-score [12] of -1.05. It also gave a composite z-score [13] of 0.85, a composite z-score [14] of 0.0331 and a composite z-score [15] of -1.12. It also gave a composite z-score [16] of -0.0704, a composite z-score [17] of -0.138 and a composite z-score [18] of 0.173. For the same compound, the composite z-score [19] was 0.587 and the composite z-score [20] was 0.289.

In the case of `COC(=O)C1=C(C)N(Cc2ccccc2)C2=C3C(=O)N(c4ccccc4)C(=O)[C@@H]3[C@@](O)(C(=O)OC)C(=O)N2[C@@H]1c1ccccc1`, the composite z-score [1] was -0.0191 and 0.501, the composite z-score [2] was -0.0254 and -0.186 and the composite z-score [3] was -0.914 and -0.616. For the same compound, the z-score [4] was 0.0988 (inactive) and -2.38 (inactive), the composite z-score [5] was 1.17 and 0.553 and the composite z-score [6] was 0.387 and 0.542. For the same compound, the composite z-score [7] was 0.566 and 0.369, the composite z-score [8] was 0.802 and 0.527 and the composite z-score [9] was 0.603 and 0.58. The composite z-score [10] was -0.042 and -0.581, the composite z-score [11] was -0.996 and 0.49 and the z-score [12] was -0.0822 and -0.147. For the same compound, the composite z-score [13] was 0.269 and 0.49, the composite z-score [14] was -0.101 and -0.0398 and the composite z-score [15] was -0.65 and -0.381. The composite z-score [16] was -0.124 and -0.0405, the composite z-score [17] was 0.151 and 0.318 and the composite z-score [18] was 0.0954 and -0.43. The composite z-score [19] was 0.792 and 1.32 and the composite z-score [20] was 0.231 and 1.87.

`CCCNC(=O)OC[C@H]1O[C@H](CCON=C(C)CCC(=O)OC[C@H]2O[C@H](C#Cc3ccccc3)C=C[C@@H]2Oc2ccc(C)cc2)C=C[C@@H]1Oc1ccc(OC)cc1` showed a composite z-score [1] of 0.352, a composite z-score [2] of -0.193 and a composite z-score [3] of -0.148. For the same compound, the z-score [4] was -0.301 (inactive), the composite z-score [5] was -0.397 and the composite z-score [6] was -0.952. It also gave a composite z-score [7] of -0.501, a composite z-score [8] of -0.637 and a composite z-score [9] of -0.121. It also gave a composite z-score [10] of 0.711, a composite z-score [11] of -1.27 and a z-score [12] of -0.564. It also gave a composite z-score [13] of 0.272, a composite z-score [14] of -0.309 and a composite z-score [15] of -0.465. For the same compound, the composite z-score [16] was -0.258, the composite z-score [17] was -0.174 and the composite z-score [18] was -0.332. It also gave a composite z-score [19] of -0.492 and a composite z-score [20] of 0.0642.
